Among the data in PubChem BioAssay (NCI) are growth values, retold here.

SMILES strings stand for the structures. Compounds without any hit were thinned out: in the full panel of roughly 83,000, 20% have a hit.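 48-hour exposure, single concentration, 96-well plates; percent growth endpoint where 0 means no net growth. Active: below 10.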 Activity calls are given as the source filed them.

This test has as its system MDA-MB-468 breast. Kind of test: NCI-60 one-dose screen, 48 h (100 = growth as untreated, 0 = no growth, -100 = all killed). As to conditions: 10 µM unless noted.
As to `COCCOc1ccc(-c2csc(NC(=O)CN3CCN(CCO)CC3)n2)cc1NS(=O)(=O)c1cccc2c(N(C)C)cccc12`, the growth was 60.7% (inactive). As to `CC1(C)CC(=O)NC1=O`, the growth is 100% (inactive). Regarding `COC(=O)C1=C(C(=O)Nc2cccnc2)C2OC1(C(Cc1ccccc1)Oc1ccccc1)C1OC21` (configuration not stated), the growth was -66.3% (active). Regarding `COc1ccc(N/N=C/c2cn(-c3ccc(C(=O)O)cc3)nc2-c2cc3ccccc3oc2=O)cc1`, the growth is 107% (inactive).

`Oc1ccc2c(c1)CCc1ccccc1-2`: the growth is 105% (inactive). Consider `CC(C)OC(=O)Nc1ccc(-c2nc(-c3cccc(OCCN4CCOCC4)c3)c(-c3ccnc(Br)c3)[nH]2)cc1`, for which the growth was -1.08% (active). With `COc1ccc(Cn2cc(Cn3c(=O)c(-c4nc5ccccc5[nH]4)cc4ccccc43)nn2)c(OC)c1OC`, the growth was 13.6% (inactive). For the compound `O=c1cc(-c2ccccc2)oc2cc(OCc3cn(Cc4ccc(F)cc4)nn3)cc(O)c12`, the growth was 53.9% [100 µM] (inactive). Take `CCN(CC)c1ccc2nc3ccc(N=Nc4ccc(O)cc4)cc3[n+](-c3ccccc3)c2c1`: the growth was -60.7% (active).

As to `O=C(CSc1nc2ccc([N+](=O)[O-])cc2[nH]1)Nc1ccc([N+](=O)[O-])cc1`, the growth was -12.4% (active). Turning to `Cc1ccc(Nc2cc(N)nc(N)n2)cc1`, the growth was 92.2% (inactive). Regarding `CN1c2ccccc2Sc2cc(C=C(C#N)C#N)ccc21`, the growth is -24.4% (active). For the compound `Cn1cccc1C(=O)C1C(c2cccc([N+](=O)[O-])c2)C2C3CCCCC3CN2C12C(=O)Nc1ccc(Cl)cc12` (configuration not stated), the growth is 32% (inactive). `c1ccc(CNc2nc(Nc3ccc(-c4nc5ccccc5[nH]4)cc3)c3cn[nH]c3n2)cc1`: the growth was -22% (active). As for `CCOC(=O)C(C)C(C)(O)c1ccccc1` (configuration not stated), the growth was 96.3% (inactive).

On to `CSc1nc2[nH]ncc2c(=O)[nH]1`, for which the growth was 92.6% (inactive). Turning to `COc1cccc(-c2nn(-c3ccccc3)cc2-c2ccnc(NCCCNC(=O)c3cccc(C(F)(F)F)c3)c2)c1`, the growth was 17.3% (inactive). Take `C/C(=N/Nc1nc(N/N=C(/C)c2ccc([N+](=O)[O-])cc2)nc(N2CCOCC2)n1)c1ccc([N+](=O)[O-])cc1`: the growth is 79.7% (inactive). On to `CCOCc1cc(C(C)(C)C)ccc1O`, for which the growth was 94.3% (inactive).

For the compound `CSc1nc(Nc2cccc(NC(=O)/C(C#N)=C/c3c(Cl)cccc3Cl)c2)c(C#N)c(-c2cccc([N+](=O)[O-])c2)n1`, the growth is 36.9% (inactive). As for `COc1ccc(/C=C/c2nc(Nc3ccc(S(=O)(=O)Nc4cc(C)on4)cc3)c3ccccc3n2)cc1`, the figure is 29.9% (inactive); as for `CN(C)Cc1cc(C(C)(C)C)cc(Br)c1O`, 90.2% (inactive); as for `COc1ccc(-c2ccc3ncc4c(c3c2)n(-c2ccc(N3CCNCC3)c(C(F)(F)F)c2)c(=O)n4C)cn1`, -87% (active).

Consider `CCCCCCCCCCCCNCCCc1ccccc1`, for which the growth is 13% (inactive). On to `CC1=C(C(=O)/C=C/c2ccc(N(C)C)cc2)C(c2ccccc2)NC(=S)N1` (configuration not stated), for which the growth was 102% (inactive). Take `CCOC(=O)C1=C(C)NC(=O)NC1c1c(Cl)n(-c2ccccc2)c2ccccc12` (configuration not stated): the growth was 58.3% (inactive). For the compound `NC(=S)Cc1ccccc1`, the growth was 89.8% (inactive).
